Reference: PubChem BioAssay (NCATS)
Values joined by “and” are separate entries in the source; they are usually repeats but may differ in a detail not shown here. Equal entries are not always repeated. Records with an inconclusive call do not appear. Entries that show only a call come without a potency. Unmarked numbers belong to inactive results. Active and inactive are the calls of the source. Calls come from the whole dose curve; as a rule, active = well fitted inhibition curve with a large enough effect; inconclusive = small, poorly fitted or top-dose-only effect; inactive = flat fitted curve, though single readings scatter.

Experiments:
[1] = qHTS profiling for inhibitors of Plasmodium falciparum proliferation (AID 504749); note: nearly all actives have a fitted effect of over 60% in size; settings: P. falciparum in erythrocytes, SYBR Green DNA, 72 h
Method in brief: (§1)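 Quantitative HTS: compounds pinned into medium, infected erythrocytes added (0.3% parasitemia, 2.5% hematocrit), 72 h culture at 37 C under 5% CO2. Saponin/Triton lysis with SYBR Green I, overnight RT, then fluorescence read.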

[2] = tested on: 3D7; assay: as above; settings: P. falciparum in erythrocytes, SYBR Green DNA, 72 h; series mostly up to 28.7 µM
Method in brief: as §1

[3] = tested on: 7G8; assay: as above; settings: P. falciparum in erythrocytes, SYBR Green DNA, 72 h; series mostly up to 28.7 µM
Method in brief: as §1

[4] = tested on: AA1029; assay: as above; settings: P. falciparum in erythrocytes, SYBR Green DNA, 72 h; series mostly up to 28.7 µM
Method in brief: as §1

[5] = tested on: AS120; assay: as above; settings: P. falciparum in erythrocytes, SYBR Green DNA, 72 h; series mostly up to 28.7 µM
Method in brief: as §1

[6] = tested on: ATS189; assay: as above; settings: P. falciparum in erythrocytes, SYBR Green DNA, 72 h; series mostly up to 28.7 µM
Method in brief: as §1

[7] = tested on: ATS95; assay: as above; settings: P. falciparum in erythrocytes, SYBR Green DNA, 72 h; series mostly up to 28.7 µM
Method in brief: as §1

[8] = tested on: C2A; assay: as above; settings: P. falciparum in erythrocytes, SYBR Green DNA, 72 h; series mostly up to 28.7 µM
Method in brief: as §1

[9] = tested on: CP185; assay: as above; settings: P. falciparum in erythrocytes, SYBR Green DNA, 72 h; series mostly up to 28.7 µM
Method in brief: as §1

[10] = tested on: CP191; assay: as above; settings: P. falciparum in erythrocytes, SYBR Green DNA, 72 h; series mostly up to 28.7 µM
Method in brief: as §1

[11] = at 28.7 µM (top of the series), parasite line A
[12] = at 28.7 µM (top of the series), parasite line B
Potency is the fitted concentration of half-maximal effect.

SMILES | activity, negative = inhibition [1, 11] | activity, negative = inhibition [1, 12] | Potency [2] | Potency [3] | Potency [4] | Potency [5] | Potency [6] | Potency [7] | Potency [8] | Potency [9] | Potency [10] | activity, negative = inhibition ([1]; at 12.8 µM (top of the series), parasite line A) [%] | activity, negative = inhibition ([1]; at 12.8 µM (top of the series), parasite line B) [%]
C=CCC1(C(C)CCC)C(=O)N=C(S)NC1=O (stereo not drawn) | -5.63% | -5% | inactive | inactive | inactive | inactive | inactive | inactive | inactive | inactive | inactive |  | 
O=C(CCl)c1ccc(Oc2ccc(C(=O)CCl)cc2)cc1 | 5.66% | 2.87% | inactive | inactive | inactive | inactive | inactive | inactive | inactive | inactive | inactive |  | 
O=c1[nH]cc(N(CCCl)CCCl)c(=O)[nH]1 | -0.577% | -4.63% | inactive | inactive | inactive | inactive | inactive | inactive | inactive | inactive | inactive |  | 
O=[N+]([O-])c1ccccc1 | -4.98% | 4.83% | inactive | inactive | inactive | inactive | inactive | inactive | inactive | inactive | inactive |  | 
Cc1sc2ccccc2c1CC1=NCCN1 | 5.82% | -2.48% | inactive | 10 µM (active) | inactive | inactive | inactive | inactive | inactive | inactive |  |  | 
Cn1sc(Cl)cc1=O | 11.9% | 7.44% | inactive | inactive | inactive | inactive | inactive | inactive | inactive | inactive | inactive |  | 
O=C(NCNC(=O)NC1C(=O)NC(=O)N1CO)NC1C(=O)NC(=O)N1CO (stereo not drawn) | 15.1% | 8.84% | inactive | inactive | inactive | inactive | inactive | inactive | inactive | inactive | inactive |  | 
C=CCN(C1=NCCN1)c1c(Cl)cccc1Cl | 11.1% | 1.37% | inactive | inactive | inactive | inactive | inactive | inactive | inactive | inactive | inactive |  | 
O=c1[nH]c(=O)n(Cl)c(=O)n1Cl | -5.08% | 11.2% | inactive | inactive | inactive | inactive | inactive | inactive | inactive | inactive | inactive |  | 
[O]=[Cd] | 10.1% | 8.29% | inactive | inactive | inactive | inactive | inactive | inactive | inactive | inactive | inactive |  | 
CCC(C)(S(=O)(=O)CC)S(=O)(=O)CC | 9.02% | 9.51% | inactive | inactive | inactive | inactive | inactive | inactive | inactive | inactive | inactive |  | 
C=CCN1CC[C@]23c4c5ccc(O)c4O[C@H]2[C@@H](O)C=C[C@H]3[C@H]1C5 | -14.2% | 6.2% | inactive | inactive | inactive | inactive | inactive | inactive | inactive | inactive | inactive |  | 
[O]=[Cr](=[O])([OH])[O][Cr](=[O])(=[O])[OH] | -8.13% and -2.73% | -2.72% and -3.46% | inactive | inactive | inactive | inactive | inactive | inactive | inactive | inactive | inactive |  | 
CCC1(c2ccccc2)C(=O)NC(=O)N(C(=O)c2ccccc2)C1=O (stereo not drawn) | -16% | 9.27% | inactive | 10 µM (active) | inactive | inactive | inactive | inactive | inactive | inactive |  |  | 
CN1c2ccccc2C(NCCCCCCC(=O)O)c2ccc(Cl)cc2S1(=O)=O (stereo not drawn) | 2.2% | -5.71% | inactive | inactive | inactive | inactive | inactive | inactive | inactive | inactive | inactive |  | 
N#CN | 10.5% | 6.79% | inactive | inactive | inactive | inactive | inactive | inactive | inactive | inactive | inactive |  | 
O=S(=O)(O)c1cc(O)ccc1O |  |  | inactive | inactive | inactive | inactive | inactive | inactive | inactive | inactive | inactive | 3.73 | -1.7
COc1ccc(OC)c(C(O)C(C)N)c1 (stereo not drawn) | 12.5% | -2.03% | inactive | inactive | inactive | inactive | inactive | inactive | inactive | inactive | inactive |  | 
CCCC(C)C1(CC)C(=O)NC(=O)NC1=O (stereo not drawn) | 2.58% | 0.184% | inactive | inactive | inactive | inactive | inactive | inactive | inactive | inactive | inactive |  | 
O=C1CCCCC1CN1CCCCC1 (stereo not drawn) | 6.14% | 5.73% | inactive | inactive | inactive | inactive | inactive | inactive | inactive | inactive | inactive |  | 
